Assay results taken from PubChem BioAssay AID1159580 (chemical genetic matrix, 2015).
About 2,000 (36%) of roughly 5,500 compounds were called active. Not shown: some 18% with an inconclusive outcome. Rule as the data show it: active = normalized growth mostly below about 0.91 (no sharp cut-off); inconclusive = no clear call, values can overlap the other calls; inactive = mostly above about 0.92. This is one part of the list.

Test: chemical genetic growth profiling, strain panel (AID 1159580);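 also: tested at 20 µM; growth read once vehicle control cultures reached saturation at 30 °C; 1 = growth at the plate median or of vehicle wells; lower values mean less growth of the strain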
Conditions: growth OD
[1] = S. cerevisiae deletion strains, locus YAL013W, strain DEP1, stronger effect = lower value
[2] = S. cerevisiae deletion strains, locus YGR078C, strain PAC10, stronger effect = lower value
[3] = S. cerevisiae deletion strains, locus YGR229C, strain SMI1, stronger effect = lower value
[4] = S. cerevisiae deletion strains, locus YJR075W, strain HOC1, stronger effect = lower value
[5] = S. cerevisiae deletion strains, locus YMR263W, strain SAP30, stronger effect = lower value
[6] = S. cerevisiae deletion strains, locus YMR307W, strain GAS1, stronger effect = lower value
[7] = S. cerevisiae deletion strains, locus YNL153C, strain GIM3, stronger effect = lower value
[8] = S. cerevisiae deletion strains, locus YNL322C, strain KRE1, stronger effect = lower value
[9] = S. cerevisiae deletion strains, locus YPL055C, strain LGE1, stronger effect = lower value
[10] = S. cerevisiae deletion strains, locus YPL241C, strain CIN2, stronger effect = lower value
[11] = S. cerevisiae deletion strains, locus YAL040C, strain CLN3, stronger effect = lower value
[12] = S. cerevisiae deletion strains, locus YCL061C, strain MRC1 (second series), stronger effect = lower value
[13] = S. cerevisiae deletion strains, locus YDR363W, strain ESC2, stronger effect = lower value
[14] = S. cerevisiae deletion strains, locus YER002W, strain NOP16, stronger effect = lower value
[15] = S. cerevisiae deletion strains, locus YNL175C, strain NOP13, stronger effect = lower value
[16] = S. cerevisiae deletion strains, locus YNL197C, strain WHI3, stronger effect = lower value
[17] = S. cerevisiae deletion strains, locus YNL224C, strain SQS1, stronger effect = lower value
[18] = S. cerevisiae deletion strains, locus YOR083W, strain WHI5 (second series), stronger effect = lower value

Measured: normalized growth

NC(=S)c1ccc2nonc2c1
inactive: [1] 0.999 | S. cerevisiae deletion strains, locus YBR229C, strain ROT2, stronger effect = lower value 1 | S. cerevisiae deletion strains, locus YDL101C, strain DUN1, stronger effect = lower value 0.984 | S. cerevisiae deletion strains, locus YDL134C, strain PPH21, stronger effect = lower value 0.986 | S. cerevisiae deletion strains, locus YDR150W, strain NUM1, stronger effect = lower value 0.927 | S. cerevisiae deletion strains, locus YEL061C, strain CIN8, stronger effect = lower value 1 | [2] 1 | [3] 0.994 | S. cerevisiae deletion strains, locus YHR030C, strain SLT2, stronger effect = lower value 0.991 | S. cerevisiae deletion strains, locus YHR087W, strain rtc3, stronger effect = lower value 0.996 | S. cerevisiae deletion strains, locus YJR043C, strain POL32, stronger effect = lower value 1.02 | [4] 1.01 | S. cerevisiae deletion strains, locus YLR039C, strain RIC1, stronger effect = lower value 1.04 | S. cerevisiae deletion strains, locus YLR058C, strain SHM2 (second series), stronger effect = lower value 1 | S. cerevisiae deletion strains, locus YLR085C, strain ARP6, stronger effect = lower value 0.945 | S. cerevisiae deletion strains, locus YLR262C, strain YPT6, stronger effect = lower value 1.02 | S. cerevisiae deletion strains, locus YML094W, strain GIM5, stronger effect = lower value 0.982 | S. cerevisiae deletion strains, locus YMR219W, strain ESC1, stronger effect = lower value 0.992 | [5] 1.03 | [6] 1.03 | [7] 1.01 | S. cerevisiae deletion strains, locus YNL298W, strain CLA4 (second series), stronger effect = lower value 1.02 | [8] 0.996 | S. cerevisiae deletion strains, locus YNR030W, strain Alg12, stronger effect = lower value 0.988 | S. cerevisiae deletion strains, locus YOL006C, strain TOP1, stronger effect = lower value 0.976 | [9] 1.09 | [10] 0.963 | S. cerevisiae deletion strains, locus YPR135W, strain CTF4, stronger effect = lower value 1.13 | S. cerevisiae strains, strain wild type, stronger effect = lower value 0.994

COc1ccccc1CNCCCCCCNCCCCCCCCNCCCCCCNCc1ccccc1OC
inactive: [11] 1.01 | [12] 0.96 | [13] 0.906 | [14] 1.03 | [7] 0.942 | [15] 0.992 | [16] 1.03 | [17] 1.03 | [18] 0.875 | [10] 0.96

CC(C(=O)O)c1ccc(CC2CCCC2=O)cc1 (configuration not stated)
inactive: [1] 0.985 | [11] 0.995 | [12] 1 | [13] 1 | [14] 0.988 | [2] 1.02 | [3] 1.01 | [4] 1.01 | [5] 1 | [6] 0.999 | S. cerevisiae deletion strains, locus YNL128W, strain TEP1, stronger effect = lower value 0.976 | [15] 1.01 | [16] 1.02 | [17] 0.979 | [8] 1.01 | [18] 0.981 | [9] 0.974 | [10] 1.01
